Among the data in PubChem BioAssay are growth inhibition, inhibition and outcome values, retold here.

Unmarked numbers belong to inactive results. For some of these results: Measured potencies and affinities stand elsewhere. The source made the active and inactive calls. Unless noted, how the calls were made is not given here.

In general, inhibition refers to the drop in the measured response relative to a control, in per cent.

The nature of assay [1]: antimalarial activity against Dd2 strain (AID 2302;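 active means growth inhibition above 50% at the single 2 µM test dose, taken to imply half-maximal potency below 2 µM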;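 further: 0% = DMSO untreated growth and 100% = chloroquine plus artemisinin killed control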). As to conditions: P. falciparum Dd2 in RBCs, LDH growth readout, 72 h; at 2 µM; stronger effect = higher value.
Assay [2] can be described thus: human hepatoma cell viability loss – ATP luminescence, cytotoxicity control for P. falciparum antimalarial project, primary screen (AID 2303;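 active means inhibition above 50%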;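 further: 0% = DMSO wells and 100% = digitonin-killed cells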). The following applies: HepG2 viability, 24-48 h, at 10 µM, stronger effect = higher value.
In assay [3] the target is L-lactate dehydrogenase (Plasmodium falciparum (isolate CDC / Honduras)) (UniProt Q27743). The assay can be described thus: PfLDH activity inhibition – cell lysate, 3D7 strain, counter-screen for P. falciparum growth inhibition project (AID 2304).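 Further: 0% = vehicle and 100% = reference inhibitor.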 The following applies: P. falciparum 3D7 crude extract, LDH APAD/NBT absorbance; at 2 µM; stronger effect = higher value.
A short description of assay [4]: inhibition of 3D7 malaria parasite growth – strain 3D7 (AID 2306).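 Further: 0% = DMSO wells and 100% = chloroquine plus artemisinin control wells.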 As to conditions: P. falciparum 3D7 erythrocytic growth, LDH absorbance, 72 h; at 2 µM; stronger effect = higher value.
For assay [5], the target named is Calcium-dependent protein kinase 1 (Plasmodium falciparum (isolate 3D7)) (UniProt P62344). The assay can be described thus: PfCDPK1 kinase inhibitors, biochemical, TCAMS library (AID 1159585; cut-off not given, nearly all actives have IC50 up to about 0.98 µM;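 further: inhibitors leave more ATP so luminescence rises with inhibition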). As to conditions: recombinant PfCDPK1, Kinase-Glo ATP depletion luminescence.
For assay [6], the target named is Plasmodium falciparum protein kinase 6 (PK6, PF3D7_1337100) (UniProt Q8IDW1). Description: PfPK6 kinase inhibitors, biochemical, TCAMS library (AID 1159586). The following applies: recombinant PfPK6, Kinase-Glo ATP depletion luminescence.
Assay [7] addresses Protein kinase 7 (PK7), Plasmodium falciparum 3D7 (PF3D7_0213400) (UniProt Q7YTF7). Description: inhibition of Plasmodium PK7 catalytic activity – biochemical, TCAMS antimalarial set, Kinase-Glo luminescence (AID 1159587). The following applies: recombinant PfPK7, Kinase-Glo ATP depletion luminescence.
For assay [8], the target named is Calcium-dependent protein kinase 4 (Plasmodium falciparum (isolate 3D7)) (UniProt Q8IBS5). The assay can be described thus: PfCDPK4 kinase inhibitors, biochemical, TCAMS library (AID 1159588; cut-off not given, nearly all actives have IC50 up to about 0.91 µM). As to conditions: recombinant PfCDPK4, Kinase-Glo ATP depletion luminescence. On the technique in general: Kinase-Glo measures the ATP left after a reaction by luminescence.
Sequence of Calcium-dependent protein kinase 4 (Plasmodium falciparum (isolate 3D7)) (Q8IBS5 whole entry, looked up): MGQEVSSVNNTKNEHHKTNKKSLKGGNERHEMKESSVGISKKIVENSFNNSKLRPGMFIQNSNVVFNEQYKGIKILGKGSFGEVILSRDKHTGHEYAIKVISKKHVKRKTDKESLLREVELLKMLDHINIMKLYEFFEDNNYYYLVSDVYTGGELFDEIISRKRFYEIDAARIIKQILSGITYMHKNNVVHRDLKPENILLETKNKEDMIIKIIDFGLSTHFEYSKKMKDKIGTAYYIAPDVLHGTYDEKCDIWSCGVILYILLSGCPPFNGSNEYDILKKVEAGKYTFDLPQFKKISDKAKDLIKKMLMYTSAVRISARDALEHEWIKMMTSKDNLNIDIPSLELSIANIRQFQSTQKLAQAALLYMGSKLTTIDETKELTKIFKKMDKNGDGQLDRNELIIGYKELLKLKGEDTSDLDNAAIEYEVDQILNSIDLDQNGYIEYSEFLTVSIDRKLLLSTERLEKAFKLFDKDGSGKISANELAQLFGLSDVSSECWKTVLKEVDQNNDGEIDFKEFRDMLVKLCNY

Sequence of Plasmodium falciparum protein kinase 6 (PK6, PF3D7_1337100) (Q8IDW1 1-305): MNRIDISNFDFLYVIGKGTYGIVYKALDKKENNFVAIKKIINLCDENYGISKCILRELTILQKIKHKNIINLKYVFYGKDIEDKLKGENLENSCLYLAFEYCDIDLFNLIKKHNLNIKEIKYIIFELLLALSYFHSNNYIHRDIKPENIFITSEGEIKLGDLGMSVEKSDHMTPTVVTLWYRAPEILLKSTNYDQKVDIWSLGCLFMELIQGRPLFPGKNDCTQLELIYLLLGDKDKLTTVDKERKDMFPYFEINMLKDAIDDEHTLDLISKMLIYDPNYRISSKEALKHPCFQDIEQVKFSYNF
Sequence of L-lactate dehydrogenase (Plasmodium falciparum (isolate CDC / Honduras)) (Q27743 whole entry, looked up): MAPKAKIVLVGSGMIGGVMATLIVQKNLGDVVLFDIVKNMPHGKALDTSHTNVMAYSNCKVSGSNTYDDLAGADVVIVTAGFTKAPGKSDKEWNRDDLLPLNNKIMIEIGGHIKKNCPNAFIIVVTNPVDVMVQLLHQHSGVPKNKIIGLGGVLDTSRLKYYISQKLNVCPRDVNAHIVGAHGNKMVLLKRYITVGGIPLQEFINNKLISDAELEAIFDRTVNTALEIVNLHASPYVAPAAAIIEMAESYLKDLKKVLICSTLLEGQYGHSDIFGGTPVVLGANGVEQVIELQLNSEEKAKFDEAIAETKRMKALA
Sequence of Calcium-dependent protein kinase 1 (Plasmodium falciparum (isolate 3D7)) (P62344 whole entry, looked up): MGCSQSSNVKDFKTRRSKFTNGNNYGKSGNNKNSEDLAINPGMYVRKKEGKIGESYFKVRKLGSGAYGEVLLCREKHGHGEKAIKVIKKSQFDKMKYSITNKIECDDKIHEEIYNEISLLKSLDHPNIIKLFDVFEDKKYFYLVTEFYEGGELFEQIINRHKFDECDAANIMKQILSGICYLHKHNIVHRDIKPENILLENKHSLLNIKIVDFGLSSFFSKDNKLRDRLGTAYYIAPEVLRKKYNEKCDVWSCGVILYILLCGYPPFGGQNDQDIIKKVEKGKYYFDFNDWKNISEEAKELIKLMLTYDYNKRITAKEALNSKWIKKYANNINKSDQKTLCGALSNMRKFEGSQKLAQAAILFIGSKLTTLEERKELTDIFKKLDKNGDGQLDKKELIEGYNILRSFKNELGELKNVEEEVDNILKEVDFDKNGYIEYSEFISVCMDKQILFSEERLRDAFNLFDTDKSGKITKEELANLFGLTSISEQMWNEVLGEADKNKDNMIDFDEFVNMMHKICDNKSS
Sequence of Protein kinase 7 (PK7), Plasmodium falciparum 3D7 (PF3D7_0213400) (Q7YTF7 1-343): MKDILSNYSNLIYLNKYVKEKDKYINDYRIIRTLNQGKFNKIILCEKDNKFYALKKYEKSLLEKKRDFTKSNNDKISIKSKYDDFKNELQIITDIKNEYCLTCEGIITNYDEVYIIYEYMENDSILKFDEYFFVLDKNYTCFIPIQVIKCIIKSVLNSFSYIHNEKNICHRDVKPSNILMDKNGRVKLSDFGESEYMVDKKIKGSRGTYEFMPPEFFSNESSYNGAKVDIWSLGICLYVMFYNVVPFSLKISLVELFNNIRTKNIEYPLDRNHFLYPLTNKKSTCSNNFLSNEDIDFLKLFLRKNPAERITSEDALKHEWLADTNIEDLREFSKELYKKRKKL

As for `Cn1nccc1C(=O)NCCNCc1cccc(-c2ccc(-c3nc4ccc(C(F)(F)F)cc4[nH]3)cc2)c1`, the results for the growth inhibition in assay [1] and in assay [4] were 98% (active) and 102% (active), respectively. For the same compound, the inhibition in assay [2] was 51% (active); in assay [3] it was -1%. The outcome in assay [5], in assay [6], in assay [7] and in assay [8] was inactive.
As for `O=c1cc(NCCCNCc2cccc(C(F)(F)F)c2Cl)[nH]c2ccccc12`, the growth inhibition was 24% in assay [1] and 94% (active) in assay [4]. Further, the inhibition is 0% in assay [2] and -2% in assay [3]. In addition, the outcome in assay [5], in assay [6], in assay [7] and in assay [8] was inactive.
On to `COc1cccc2c(NN=Cc3ccccc3F)ccnc12`, for which the growth inhibition was 37% in assay [1] and 96% (active) in assay [4]. For the same compound, the results for the inhibition in assay [2] and in assay [3] were 6% and 1%, respectively. The outcome in assay [5], in assay [6], in assay [7] and in assay [8] was inactive.
Take `OC(CNC1CCCCC1)Cn1c2ccc(Br)cc2c2cc(Br)ccc21` (stereo not given): the growth inhibition is 100% (active) in assay [1] and 98% (active) in assay [4]. Moreover, the results for the inhibition in assay [2] and in assay [3] were 10% and 3%, respectively. In addition, the result in assay [5], in assay [6], in assay [7] and in assay [8] was inactive.
Consider `CCCc1cn2c3c(cc(C(=O)N[C@@H](Cc4ccccc4)[C@H](O)CNC4CCCCC4)cc13)N(C)S(=O)(=O)CC2`, for which the growth inhibition in assay [1] is 98% (active); in assay [4], 99% (active). Also, the inhibition in assay [2] is 3%; in assay [3], -2%. Moreover, the outcome in assay [5], in assay [6], in assay [7] and in assay [8] was inactive.
Take `Fc1cccc(COc2ccc(Nc3ncnc4sc(C#C[C@H]5CC[C@H](CNCC(F)(F)F)N5)cc34)cc2Cl)c1`: the growth inhibition in assay [1] was 51% (active); in assay [4], 100% (active). The inhibition in assay [2] is 10%; in assay [3], -4%. The result in assay [5], in assay [6], in assay [7] and in assay [8] was inactive.
For `COC(=O)CCCCCOc1cc(Cc2cnc(N)nc2N)cc(OC)c1OC`, the results for the growth inhibition in assay [1] and in assay [4] were -3% and 90% (active), respectively. For the same compound, the inhibition was -15% in assay [2] and 2% in assay [3]. For the same compound, the result in assay [5], in assay [6], in assay [7] and in assay [8] was inactive.
Take `CCC(C)NS(=O)(=O)c1ccc2nc(Nc3ccc(C)cc3)n(C3CCCCC3)c2c1` (stereo not given): the growth inhibition in assay [1] and in assay [4] was 97% (active) in each case. Moreover, the inhibition in assay [2] is -9%; in assay [3] it was -4%. Also, the result in assay [5], in assay [6], in assay [7] and in assay [8] was inactive.
In the case of `Cc1cccc2[nH]c(-c3cccc(-c4ccc(NC(=O)c5cnc[nH]5)cc4)c3)nc12`, the values for the growth inhibition in assay [1] and in assay [4] were 48% and 101% (active), respectively. Further, the inhibition is 8% in assay [2] and 3% in assay [3]. Moreover, the result in assay [5], in assay [6], in assay [7] and in assay [8] was inactive.
Take `Cc1cc(N(C)C)nc(Nc2ccc(NC(=O)COc3ccccc3)cc2)n1`: the growth inhibition in assay [1] is 67% (active); in assay [4] it was 101% (active). Moreover, the inhibition in assay [2] is 15%; in assay [3], 3%. The result in assay [5], in assay [6], in assay [7] and in assay [8] was inactive.
For `O=C1COC2(CN1C1CCN(Cc3ccc(O)cc3Cl)C1)c1ccccc1-c1ccccc12` (stereo not given), the growth inhibition is 70% (active) in assay [1] and 82% (active) in assay [4]. Besides, the results for the inhibition in assay [2] and in assay [3] were 10% and -1%, respectively. Also, the outcome in assay [5], in assay [6], in assay [7] and in assay [8] was inactive.
For `Nc1ccc2nc(C=Cc3ccccc3)[nH]c2c1`, the growth inhibition in assay [1] was 89% (active); in assay [4], 92% (active). In addition, the inhibition in assay [2] is 7%; in assay [3], 1%. Also, the result in assay [5], in assay [6], in assay [7] and in assay [8] was inactive.
On to `N/C(=N/C(=NCCCCCCN=C(/N=C(/N)Nc1ccc(Cl)cc1)N1CCOCC1)N1CCOCC1)Nc1ccc(Cl)cc1`, for which the growth inhibition in assay [1] was 91% (active); in assay [4] it was 93% (active). Moreover, the figures for the inhibition in assay [2] and in assay [3] were -11% and 2%, respectively. Besides, the result in assay [5], in assay [6], in assay [7] and in assay [8] was inactive.
Take `OC(CNCc1ccccc1OCc1ccccc1)c1cc(C(F)(F)F)cc(C(F)(F)F)c1` (stereo not given): the growth inhibition in assay [1] is 99% (active); in assay [4], 100% (active). Moreover, the inhibition in assay [2] and in assay [3] was 3% throughout. Also, the outcome in assay [5], in assay [6], in assay [7] and in assay [8] was inactive.
As to `N#Cc1ccc(N2CCN(Cc3ccc(-c4cccc(-c5nc6ccccc6[nH]5)c4)cc3)CC2)nc1`, the values for the growth inhibition in assay [1] and in assay [4] were 29% and 95% (active), respectively. Also, the inhibition in assay [2] was 33%; in assay [3], -1%. Besides, the outcome in assay [5], in assay [6], in assay [7] and in assay [8] was inactive.
Take `Cc1ccc(Cc2cnc(CN3CCCCC3)c(O)c2)cc1`: the growth inhibition in assay [1] is 75% (active); in assay [4], 93% (active). Moreover, the figures for the inhibition in assay [2] and in assay [3] were 4% and 1%, respectively. For the same compound, the outcome in assay [5], in assay [6], in assay [7] and in assay [8] was inactive.
Take `Cc1cc(OCC2CCCN(c3ncc(C(=O)NC4CC4)cc3Cl)C2)ccc1F` (stereo not given): the growth inhibition in assay [1] is 68% (active); in assay [4], 88% (active). Also, the figures for the inhibition in assay [2] and in assay [3] were 3% and -1%, respectively. The outcome in assay [5], in assay [6], in assay [7] and in assay [8] was inactive.
Regarding `CC(Cc1ccc(COc2ccc(CC(CO)NCCc3cccc(Cl)c3)cc2)cc1)NCCc1cccc(Cl)c1` (stereo not given), the growth inhibition in assay [1] is 86% (active); in assay [4] it was 101% (active). The values for the inhibition in assay [2] and in assay [3] were 99% (active) and 5%, respectively. The outcome in assay [5], in assay [6], in assay [7] and in assay [8] was inactive.
With `CCOc1cc(NC(=O)Nc2ccnc3ccccc23)cc(OC)c1`, the growth inhibition in assay [1] was 73% (active); in assay [4] it was 98% (active). Further, the inhibition was -7% in assay [2] and 3% in assay [3]. Moreover, the outcome in assay [5], in assay [6], in assay [7] and in assay [8] was inactive.
For `CNCCNCc1ccc(-c2ccc(-c3nc4c(C)cccc4[nH]3)s2)cc1`, the growth inhibition was 26% in assay [1] and 97% (active) in assay [4]. In addition, the inhibition in assay [2] was 16%; in assay [3], 5%. Besides, the outcome in assay [5], in assay [6], in assay [7] and in assay [8] was inactive.
